The campaign covered roughly 2,400 compounds. About 1,700 (71%) were called active.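 How the source made its calls: active means choline transporter activity left, mean of duplicates at 10 µM, below buffer-only control mean minus 3 SD; inactive means the rest.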 The set was probably picked from earlier hits. Only a sample is shown.
Biological target: High affinity choline transporter 1 (Homo sapiens) (UniProt Q9GZV3)
Test: CHT inhibitors, confirmation, cell-based, membrane potential dye, duplicate (AID 493221)
Settings: CHT-expressing cells, at 10 µM, LV-to-AA substituted CHT, HEK293 cells

Chain of High affinity choline transporter 1 (Homo sapiens) (Q9GZV3 whole entry, looked up): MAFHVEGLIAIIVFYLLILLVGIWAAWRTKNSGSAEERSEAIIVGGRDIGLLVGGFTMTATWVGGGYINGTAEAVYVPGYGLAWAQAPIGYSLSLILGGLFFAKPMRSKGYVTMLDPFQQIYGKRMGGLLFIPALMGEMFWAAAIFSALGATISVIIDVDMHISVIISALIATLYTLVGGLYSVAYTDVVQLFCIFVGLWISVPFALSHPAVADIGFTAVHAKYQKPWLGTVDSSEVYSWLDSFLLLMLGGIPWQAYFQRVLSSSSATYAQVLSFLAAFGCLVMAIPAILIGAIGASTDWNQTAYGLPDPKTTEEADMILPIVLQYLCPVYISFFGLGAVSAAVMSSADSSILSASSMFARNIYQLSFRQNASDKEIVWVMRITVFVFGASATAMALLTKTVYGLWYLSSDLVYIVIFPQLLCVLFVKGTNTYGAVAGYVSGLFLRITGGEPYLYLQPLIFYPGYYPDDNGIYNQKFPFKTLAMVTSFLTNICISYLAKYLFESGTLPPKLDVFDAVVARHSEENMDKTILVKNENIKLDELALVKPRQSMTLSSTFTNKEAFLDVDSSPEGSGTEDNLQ

Row | SMILES | CHT activity remaining % of control (hits give low values)
1 | Oc1c(Cl)cc(Cl)c(Cl)c1Cc1c(O)c(Cl)cc(Cl)c1Cl | 10.1% (active)
2 | O=C(c1cccs1)C1C(c2ccc(Br)cc2)NC(=S)NC1(O)C(F)(F)F (stereo not given) | 54.2% (active)
3 | CC(C)CCn1c(CN(C)Cc2ccccc2)nc2c1c(=O)n(C)c(=O)n2C | inactive
4 | Cc1ccc2c(C)c(C(=O)N3CCC(N4CCC(C(=O)NC5CC5)CC4)CC3)oc2c1 | 61.6% (active)
5 | CC(C)(C)C(=O)/C(C#N)=C/c1ccc(O)cc1 | 68.6% (active)
6 | O=S(=O)(c1cccc(-c2nnc(SC(F)F)n2-c2ccccc2)c1)N1CCCCC1 | inactive
7 | COc1ccc2c(c1)OC(O)(C(F)(F)C(F)F)CC2=O (stereo not given) | 25.8% (active)
8 | O=C(Nc1nonc1-c1ccc(Cl)cc1)c1ccco1 | 68.2% (active)
9 | C/C(=N\N=C(N)N)c1ccc(Cl)cc1 | 12.2% (active)
10 | O=C(O)c1ccc(/C=C2\SC(=S)N(NC(=O)c3ccc(Br)cc3)C2=O)cc1 | 41.7% (active)
11 | CCCn1c2ccccc2c2cnn(CC(=O)NCCCN3CCCCC3CC)c(=O)c21 (stereo not given) | 36.8% (active)
12 | C/C(=N\NC(N)=S)c1cccnc1 | inactive
13 | CCC(Oc1ccccc1C)C(=O)Nc1ccc(S(=O)(=O)Nc2cc(C)on2)cc1 (stereo not given) | 46.2% (active)
14 | Cc1ccc2nc(Nc3ccccc3)cc(C)c2c1 | 49.7% (active)
15 | COc1ccc(C(=O)NNC(=S)NC(=O)c2ccccc2)cc1 | 59.6% (active)
16 | CCn1c(SCCC(C)C)nnc1-c1c[nH]c2ccccc12 | 67.1% (active)
17 | O=S(=O)(Cc1cc(Cl)nc(-c2cccnc2)n1)c1ccccc1 | 60.6% (active)
18 | Cc1ccc(SC(CC(=O)c2ccc(C(C)(C)C)cc2)C(=O)O)cc1 (stereo not given) | 42% (active)
19 | Cc1cccc(-c2nc3ccc(C(=O)NCCN4CCN(C)CC4)cc3nc2-c2cccc(C)c2)c1 | 40% (active)
20 | CCCCOc1ccc(Cl)cc1CSc1nncn1N | inactive
21 | CNCC(O)c1ccc(O)c(O)c1 (stereo not given) | 33.7% (active)
22 | O=C(Cn1nc(C(F)(F)F)c2c1CCC2)NCc1ccc(F)cc1 | 63.8% (active)
23 | CC(C)(C)NC(=O)NC(=O)CN1CCC(Cc2ccccc2)CC1 | 43.5% (active)
24 | CCC(=O)Nc1nnc(S(=O)(=O)N(CC(C)C)c2ccccc2)s1 | inactive
25 | Cc1cccc(N(C)C(=O)CN2C(=O)COc3ccc(S(=O)(=O)N4CCCCCC4)cc32)c1 | 56.8% (active)

Source: PubChem BioAssay AID493221 (Johns Hopkins Ion Channel Center, 2011)
